Only some compounds are listed: those with a hit (about 1.9% of all), similar ones and a draw of the others.
Glyco luc inh: blocks N-linked glycosylation in D54 reporter cells | D54 ERlucT glycosylation luciferase reporter, 24 h; percent of 100 nM tunicamycin response | reporter increase, % at 12.5 µM | 0.23% of 360,000 active;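 active means mean luciferase reporter signal, scaled so untreated is 0 and the glycosylation-blocking control 100, at or above a set limit in every replicate; inconclusive means mean reaches the limit but not every replicate does; inactive means mean below the limit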;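 further: luciferase carries N-glycosylation sites so blocking glycosylation raises the light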
Vif imaging: inhibitors of HIV Vif; HEK293T cells, Vif self-association by quenched fluorescence, imaging, 24 h; inhibition, % at 7.49 µM; 0.35% of 340,000 active; in the data active means inhibition above about 50%, passing the limit was not always enough; inconclusive means no clear call, values can overlap the other calls; inactive means below about 31%
DSG3 Ab inh: inhibitors of pemphigus antibody binding to human desmoglein-3 | P32926 | DSG3-coupled beads, scFv-anti-DSG3-GFP binding, flow cytometry; stronger effect = lower value | binding (percent of control), % at 10 µM | 0.48% of 310,000 active;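 active means binding more than 3 SD below its plate's average and above zero; inconclusive means below that plate limit but binding exactly zero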;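 further: hits lower antibody fragment binding to DSG3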
Target sequence (P32926 whole entry, looked up, the tested form may be a part): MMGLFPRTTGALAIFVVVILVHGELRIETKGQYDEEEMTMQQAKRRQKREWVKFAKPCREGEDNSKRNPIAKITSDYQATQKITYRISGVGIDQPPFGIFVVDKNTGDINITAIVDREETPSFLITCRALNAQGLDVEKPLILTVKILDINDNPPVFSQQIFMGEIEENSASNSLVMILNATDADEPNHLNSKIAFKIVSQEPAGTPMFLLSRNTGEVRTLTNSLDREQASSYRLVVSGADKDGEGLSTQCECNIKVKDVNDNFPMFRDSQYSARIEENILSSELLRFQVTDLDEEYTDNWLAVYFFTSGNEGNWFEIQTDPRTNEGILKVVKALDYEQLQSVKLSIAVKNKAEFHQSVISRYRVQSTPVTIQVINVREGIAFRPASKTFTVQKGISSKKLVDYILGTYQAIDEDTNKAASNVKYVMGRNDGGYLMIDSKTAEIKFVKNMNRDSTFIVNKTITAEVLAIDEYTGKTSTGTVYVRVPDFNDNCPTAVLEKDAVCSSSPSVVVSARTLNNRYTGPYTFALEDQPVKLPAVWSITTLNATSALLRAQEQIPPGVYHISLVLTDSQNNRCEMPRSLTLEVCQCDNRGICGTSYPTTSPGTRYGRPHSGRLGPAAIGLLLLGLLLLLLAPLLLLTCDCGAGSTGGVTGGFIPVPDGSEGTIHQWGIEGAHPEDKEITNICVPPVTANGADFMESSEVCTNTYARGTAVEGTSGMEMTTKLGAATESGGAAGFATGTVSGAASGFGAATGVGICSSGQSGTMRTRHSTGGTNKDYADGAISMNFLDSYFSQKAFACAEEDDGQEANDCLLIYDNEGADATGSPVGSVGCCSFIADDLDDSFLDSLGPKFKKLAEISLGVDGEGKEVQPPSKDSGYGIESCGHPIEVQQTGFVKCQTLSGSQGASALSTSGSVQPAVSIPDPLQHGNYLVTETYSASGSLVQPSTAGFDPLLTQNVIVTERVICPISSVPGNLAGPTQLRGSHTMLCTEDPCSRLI
NSD2 HMT inh: blocks human histone methyltransferase NSD2. 0.54% of 310,000 active. O96028. inhibition, % at 12.5 µM. NSD2 peptide methylation, AlphaScreen, 120 min; in the data active means inhibition above about 50%
CaV13 ICDI inh: Disruptors of the CACNA1D IQ motif to Ca2+-dependent inactivation inhibitor domain association, primary screening, Förster resonance energy transfer in intact living …; HEK cells, CFP/YFP FRET ICDI-IQ, plate reader, 10 min; percent FRET-ratio fall versus neutral wells; inhibition, % at 12.3 µM; 0.098% of 340,000 active; AID 743397;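 active means mean replicate inhibition of at least 30% and at least 1% of replicates passing that level; inconclusive means only one of the two criteria is met; inactive means neither criterion is met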
ATG4B inhibitor: inhibitors of human ATG4B cysteine protease; Q9Y4P1; ATG4B cleavage of LC3-PLA2, NBD-HPC fluorescence, 1 h; inhibition, % at 8.33 µM; 0.51% of 340,000 active; in the data active means inhibition above about 40%
Large screens that a line does not name were inactive.

CCc1ccccc1NC(=O)CNC(=O)CNC(=O)Cc1ccccc1	none
Nc1ccc(C(=O)OCCc2ccccc2)cc1	none (no result: NSD2 HMT inh)
S=C(NCc1ccccc1)Nc1cccc2cnccc12	none
N#C/C(=C\c1cccnc1)c1nc2ccccc2[nH]1	Glyco luc inh 42
Cc1[nH]n(-c2ccccc2)c(=O)c1C(c1ccccc1[N+](=O)[O-])C(C#N)C#N (stereo not drawn)	none
COc1ccc(N=C2NC(=O)S/C2=C\c2ccc(N(C)C)cc2)cc1	Vif imaging 104 (no result: DSG3 Ab inh)
CC(C)CC(C(=O)OCC(=O)N1CCN(c2ccccc2)CC1)N1C(=O)c2ccccc2C1=O (stereo not drawn)	none
COCCCn1c(=O)c2ccccc2n(Cc2ccccc2)c1=O	DSG3 Ab inh 100.4
COc1cccc(Oc2ccc3nnc(C(F)(F)F)n3n2)c1	none
COc1ccc(/C=C/C(=O)NC(=S)NCCc2ccc(OC)c(OC)c2)cc1	Vif imaging 70
O=C(NCc1cccc(F)c1)c1cccc(OC2CCN(C(=O)C3CC3)CC2)c1	none
Cc1ccc(/C=C/C(=O)NCc2ccco2)o1	none (no result: Glyco luc inh, Vif imaging, DSG3 Ab inh, ATG4B inhibitor)
CCOc1cc(C)nc(NCc2ccccc2)n1	none
O=C(Nc1ccccc1)N(CCCN1CCOCC1)Cc1cc2cc3c(cc2[nH]c1=O)OCCO3	none (no result: CaV13 ICDI inh)
COc1ccc(NC(=O)c2ccc(-c3ccc(OC)cc3)s2)cc1	DSG3 Ab inh 55 (no result: NSD2 HMT inh)
C/C=C/Cn1c(SCc2ccc(C)cc2)nc2c1c(=O)[nH]c(=O)n2C	DSG3 Ab inh 71
Cc1ccc(S(=O)(=O)Nc2ccc(O)c3ccccc23)c(C)c1	none
CC(C)CCn1c(CN2CC(C)OC(C)C2)nc2c1c(=O)n(C)c(=O)n2C (stereo not drawn)	CaV13 ICDI inh 37 (no result: Vif imaging, NSD2 HMT inh)
CCN(CC)c1ccc2cc(-c3nc4ccccc4[nH]3)c(=O)oc2c1	none (no result: Vif imaging, NSD2 HMT inh, CaV13 ICDI inh)
O/N=C/c1ccc2cccc(OCc3ccccc3)c2n1	none
COc1ccccc1-c1csc(C(NC(C)=O)c2cccc(F)c2)n1 (stereo not drawn)	Glyco luc inh 33 (no result: DSG3 Ab inh, ATG4B inhibitor)
O=C(c1ccccc1)N(Cc1cccs1)C1CCS(=O)(=O)C1 (stereo not drawn)	none
CC1(C(=O)NS(=O)(=O)c2cccc(Cl)c2)CCN1C(=O)Cc1ccccc1 (stereo not drawn)	none (no result: DSG3 Ab inh, ATG4B inhibitor)
Cn1c(=Nc2ccccc2)sc2ccccc21	none
O=C1c2ccccc2C(Nc2ccc(S(=O)(=O)N3CCOCC3)cc2)N1c1ccccn1 (stereo not drawn)	Vif imaging 52 (no result: NSD2 HMT inh)
COc1cc(-c2nnc(SCC3(c4ccc(Br)cc4)OCCO3)o2)cc(OC)c1OC	Glyco luc inh 49 (no result: CaV13 ICDI inh)
COc1ccc(CSCCNC(=S)Nc2ccccc2)cc1Cl	none
Cc1cc(O)c2c(c1O)C(=O)[C@]13C(=C2O)C(=O)[C@@H]2[C@@H](O)[C@H]1[C@@H]1[C@H](O)[C@H]3C(=O)C3=C(O)c4c(O)cc(C)c(O)c4C(=O)[C@]312	DSG3 Ab inh -15 (no result: NSD2 HMT inh, CaV13 ICDI inh)
COc1cc(OC)c(NC(=O)c2c(-c3ccccc3)noc2C)cc1Cl	DSG3 Ab inh 70
O=C1Nc2ccccc2/C1=N/N=C/c1ccc(-c2ccc([N+](=O)[O-])cc2)o1	Vif imaging 54, DSG3 Ab inh 72
NC(=O)c1ccc2c(=O)n3c(-c4cc(Cl)c(N)c(Cl)c4)csc3nc2c1	Glyco luc inh 29 (no result: NSD2 HMT inh)
CCCc1cc(=O)oc2cc(OCC(=O)NCC(O)c3ccccc3)ccc12 (stereo not drawn)	DSG3 Ab inh 0.7
COC(=O)c1ccc(CSc2ncnc3c2sc2nc(N4CCOCC4)c4c(c23)CCCC4)o1	none
N#CC(C#N)=Cc1ccc(-c2ccc(S(=O)(=O)N=C(N)N)cc2)o1	none
Cc1ccc(NC(=O)/C=C/C(=O)O)c(NC(=O)c2ccccc2)c1	Vif imaging 53
O=C(Nc1cccc2ccccc12)C1CCN(C(=O)NCc2ccccc2)CC1	none (no result: Vif imaging)
CC(=O)Nc1nc2ccccc2[nH]1	none
Cc1cc(NC(=O)CCCN2C(=O)c3cccc4cccc(c34)C2=O)no1	DSG3 Ab inh 91.6
CN(C)c1ccc(N=C/C=C2\N(C)c3ccccc3C2(C)C)cc1	none (no result: CaV13 ICDI inh)
O=C(Nc1ncccc1O)c1ccc(S(=O)(=O)Nc2ccccc2)cc1	Glyco luc inh 128.8
COC(=O)c1ccc(NC(=O)c2ccc(NS(=O)(=O)c3cccc4cccnc34)cc2)cc1	none (no result: CaV13 ICDI inh)
Cn1nnnc1SCC(=O)NCc1cccc(C(=O)O)c1	none
Cc1ccc2nc(/C(C#N)=C/c3ccc(O)c(O)c3)[nH]c2c1	NSD2 HMT inh 94
CC(C)c1ccc(/C=N/N2CCN(c3ccccn3)CC2)cc1	none
CCCCN1C(=O)/C(=C/C=C2\Oc3ccccc3N2CC)SC1=S	Vif imaging 69
CCOc1ccc(Nc2nc(N(C)c3ccccc3)nc(N)c2[N+](=O)[O-])cc1	Glyco luc inh 36
OCCN1CCN(c2nc(-c3ccccc3)nc3c2oc2ccccc23)CC1	Vif imaging 65.6 (no result: CaV13 ICDI inh)
COc1ccc(C(=O)Nc2cc(C)c3c(=O)oc4ccccc4c3n2)cc1	DSG3 Ab inh -3.5 (no result: Vif imaging, NSD2 HMT inh)
O=C(Cn1ncc2c(=O)oc3ccccc3c21)N1CCN(C(=O)c2ccco2)CC1	none
CCN(C[C@H]1N[C@@](Cc2ccccc2)(C(=O)OC)[C@H]2C(=O)N(Cc3ccccc3)C(=O)[C@@H]12)C(=O)c1ccccc1	none (no result: Vif imaging, NSD2 HMT inh)
COc1nc(=O)n(C2C=CC(=O)O2)cc1F (stereo not drawn)	Glyco luc inh 33.5 (no result: ATG4B inhibitor)
COc1ccc(S(=O)(=O)N2CCC(C(=O)Nc3nnc(C)s3)CC2)cc1OC	none
O=C(/C=C/c1ccco1)Nc1ccc(Oc2ccc(Cl)cc2)cc1	Vif imaging 63 (no result: CaV13 ICDI inh)
CCc1ccc(NC(=O)CSc2nnc(-c3ccco3)o2)cc1	none (no result: DSG3 Ab inh)
CCN(CC)c1ccc(C(=O)OCc2cc(=O)oc3cc(O)ccc23)cc1	DSG3 Ab inh 86 (no result: CaV13 ICDI inh)
O=C(CN(C1CCCCC1)C1CCCCC1)N1CCc2ccccc2C1	DSG3 Ab inh 41 (no result: Vif imaging)
CC(=O)c1cccc(OC(=O)c2ccccc2)c1	none
CCCCc1nc2cc(C(=O)N3CCC[C@H]3CO)ccc2o1	none
CCc1nnc(NC(=O)CSc2ncnc3c2oc2ccccc23)s1	DSG3 Ab inh -17 (no result: NSD2 HMT inh)
NC(=S)N/N=C/c1ccc(-c2cc(Cl)ccc2Cl)o1	none
COc1cccc(OC)c1C(=O)Nn1c(C2CCC2)nc2ccccc2c1=O	none
CN(C)c1ccc(/C=C/C(=O)c2ccc3c(c2)OCO3)cc1	Vif imaging active
